These results are taken from PubChem BioAssay AID2603 (Johns Hopkins Ion Channel Center, 2010).

Each structure is given as a SMILES string. Entries with a potency or affinity are not part of this list.

This assay has as its target Potassium voltage-gated channel subfamily KQT member 2 (Rattus norvegicus) (UniProt O88943). As to the kind of experiment: potentiation of rat KCNQ2 current – cell-based, automated electrophysiology, mechanism study for KCNQ2 potentiator project, dose response (AID 2603). Conditions: KCNQ2-CHO cells, automated patch clamp current potentiation; at 30 µM (top of the series). On the technique in general: Patch clamp records ionic current or voltage across a cell membrane.

Potassium voltage-gated channel subfamily KQT member 2 (Rattus norvegicus), sequence (O88943 whole entry, looked up): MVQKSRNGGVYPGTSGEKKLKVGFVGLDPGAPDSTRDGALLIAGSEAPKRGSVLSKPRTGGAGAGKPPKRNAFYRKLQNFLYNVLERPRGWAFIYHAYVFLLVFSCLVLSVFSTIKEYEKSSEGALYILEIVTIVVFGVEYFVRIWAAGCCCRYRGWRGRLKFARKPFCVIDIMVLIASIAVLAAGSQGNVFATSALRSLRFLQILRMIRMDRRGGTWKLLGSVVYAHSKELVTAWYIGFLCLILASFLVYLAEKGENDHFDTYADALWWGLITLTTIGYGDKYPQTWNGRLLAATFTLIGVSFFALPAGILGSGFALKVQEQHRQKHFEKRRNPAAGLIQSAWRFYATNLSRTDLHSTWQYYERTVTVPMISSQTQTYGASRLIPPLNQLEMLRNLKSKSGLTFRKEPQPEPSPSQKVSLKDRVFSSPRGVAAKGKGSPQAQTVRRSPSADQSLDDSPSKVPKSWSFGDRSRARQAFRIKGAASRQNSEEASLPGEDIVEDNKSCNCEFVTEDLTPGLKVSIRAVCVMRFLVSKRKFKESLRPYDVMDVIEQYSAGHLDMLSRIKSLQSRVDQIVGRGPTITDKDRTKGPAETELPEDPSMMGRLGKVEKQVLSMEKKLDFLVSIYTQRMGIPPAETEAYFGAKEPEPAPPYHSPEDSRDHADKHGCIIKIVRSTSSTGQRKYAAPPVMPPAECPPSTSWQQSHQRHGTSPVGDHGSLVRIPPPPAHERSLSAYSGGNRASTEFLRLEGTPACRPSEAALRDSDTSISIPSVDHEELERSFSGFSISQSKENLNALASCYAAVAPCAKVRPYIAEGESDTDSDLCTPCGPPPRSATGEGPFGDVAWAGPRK

Regarding `O=c1[nH]sc2cc(F)ccc12`, the potentiation was 102.
